Results: PubChem BioAssay AID1458 (National Center for Advancing Translational Sciences (NCATS), 2008)
Among all 210,000 compounds or so, about 5,900 (2.8%) were called active. Roughly 5% stayed inconclusive and do not appear here. The call rests on the fitted dose curve; in most records, active means well fitted activation curve with a large enough effect; inconclusive means small, poorly fitted or top-dose-only effect; inactive means no such curve, though single readings can be large or run the other way. What follows is part of a selection rich in actives, with near analogues and random picks from the rest.

Assay: qHTS Assay for Enhancers of SMN2 Splice Variant Expression; further: nearly all actives have a fitted effect of over 55% in size; on activity change, positive = activation: % of control where 0% means no effect
Conditions: HEK293 SMN2-luciferase splicing reporter, luminescence, 30-36 h; series mostly up to 46.1 µM; activity change, positive = activation: at the top concentration
Description: NIH Chemical Genomics Center [NCGC] NIH Molecular Libraries Probe Production centers Network [MLPCN] MLPCN Grant: R03 MH084179-01 Assay Submitter (PI): Elliot Androphy NCGC Assay Overview: Spinal muscular atrophy (SMA) is caused by insufficient levels of the survival motor neuron protein SMN. The SMN locus on chromosome 5q13 contains two inverted copies of SMN called SMN1 and SMN2 which are 99% identical at the amino acid level. SMN1 is a fully functional protein and SMN2 skips exon 7 90% of the time. Skipping of exon 7 produces non-functional protein product. 10% of the SMN2 protein includes exon 7 and is fully functional. In the SMA disease state, mutations in the SMN1 locus are the cause of the disease state. Because only 10% of SMN2 is of the fully functional form, it is not sufficient to overcome the deficiency produced by the loss of the SMN1 product. A therapy that either increase the amount of SMN2 product made or to increase the inclusion of exon 7 has been proposed for the treatment of SMA. We have designed an assay to identify small molecules that can increase the amount of functional SMN2 product by appending a luciferase reporter gene after the native SMN2 gene, such that inclusion of exon 7 in the expressed product places the luciferase sequence in frame, thus generating functional luciferase enzyme.
NCGC Assay Protocol Summary: This screen utilizes a luciferase reporter gene assay, combining the promoter and splicing based cassettes in tandem with the major portion of the native SMN2 cDNA, and then transfected into HEK293 cells. Compounds that increase luciferase signal presumably enhance expression of the functional SMN2 splice variant. Passaging media contained DMEM w/ glutamax (+phenol red) 10% FCS, 1x pen/strep, 200 ug/ml hygro, 1x sodium pyruvate. Assay media contained DMEM w/ glutamax (-phenol red) 10% FCS, 1x pen strep, 1x pyruvate Sequence, Parameter, Value, Description (1) Cells, […], 2000 cells/well, 1536 TC treated White solid bottom plate (2) Time, 10-12 hours, 37C 5% CO2 (3) Compound, 23 nl, MLSMR Library (4) Control Compound, 23 nL, Sodium butyrate st 4.5mM (final) conc (5) Time, 30-36 hours, 37C 5% CO2 (6) Reagent, 3 ul, One Glo (TM) from Promega (7) Time, 5-15 minutes, Room temp (8) Detector, Viewlux: luminescent read, 60 second integration, high speed 2x binning Keywords: Spinal muscular atrophy, SMA, SMN2, high throughput screening, MLSMR, MLPCN, NIH Roadmap, qHTS and NCGC
Potency means the concentration at half of the fitted maximal effect.

| SMILES | activity change, positive = activation | Potency |
| --- | --- | --- |
| CC(C)Oc1ccc(CNC(=O)C2CCN(c3nc4ccccc4n(C)c3=O)CC2)cc1 | -6.21% (inactive) |  |
| Cc1cccc2c1N(CCOc1ccccc1)C(=O)C2=O | -9.26% (inactive) |  |
| CCOC(=O)c1sc2nc(SC)nc(-c3ccccc3)c2c1N | -19.5% (inactive) |  |
| O=Cc1ccc(OCc2cn3ccccc3n2)cc1 |  | 11.2 µM (active) |
| COc1ccc(NC(=O)c2ccc(C#CC(C)(C)O)cc2)cc1 | -25.7% (inactive) |  |
| CC1=Nc2cc(C(=O)N3CCC(C)CC3)ccc2Sc2ccc(Cl)cc21 | -32.5% (inactive) |  |
| COc1ccc(C(=O)Nc2ccc(CN3CCOCC3)cc2)cc1 | -18% (inactive) |  |
| O=C(Nc1cc(C(F)(F)F)ccc1Cl)c1cc2nc(-c3ccc4c(c3)OCO4)cc(C(F)(F)F)n2n1 | -0.044% (inactive) |  |
| Cc1ccc(-n2c(=O)c3cccnc3n2CC(=O)NCc2ccc(F)cc2)cc1C | -1.87% (inactive) |  |
| CCc1ccccc1NS(=O)(=O)c1ccc2nc(-c3ccccc3)[nH]c2c1 | -7.51% (inactive) |  |
| S=C(Nc1cccc(Cl)c1)Nc1ccc2cn[nH]c2c1 | 27.5% (inactive) |  |
| COc1ccc(C(=O)Nc2ccc(S(=O)(=O)NC(C)C)cc2)cc1 | -6.41% (inactive) |  |
| CCc1ccccc1NC(=O)c1cc(-c2ccc3c(c2)OCO3)on1 | 2.35% (inactive) |  |
| CCN(C(=O)c1sc2cc(OC)ccc2c1Cl)c1ccccc1 | -48.3% (inactive) |  |
| COc1ccc2c(c1)CCc1c(C(=O)Nc3c(C)n(C)n(-c4ccccc4)c3=O)noc1-2 | -28% (inactive) |  |
| CCN(CC)C(=O)CSc1ncnc2c1cnn2-c1ccccc1 | 27.2% (inactive) |  |
| O=c1cc(COc2cccc(C(F)(F)F)c2)nc2sc3c(n12)CCCC3 | -3.58% (inactive) |  |
| Cc1ccc(-c2nc3ccccc3[nH]2)cc1N |  | 3.16 µM (active) |
| Cc1c(NC(=O)Nc2ccccc2)cccc1[N+](=O)[O-] | -7.61% (inactive) |  |
| Cc1cc(C)nc(NS(=O)(=O)c2ccc(NC(=O)c3cc(=O)c4ccc(C)c(C)c4o3)cc2)n1 | 2.53% (inactive) |  |
| O=[N+]([O-])c1ccccc1N/N=C1\CCc2ccccc21 |  | 11.2 µM (active) |
| COc1ccc(C/C(C)=N/NC(=O)c2cc(C)oc2C)cc1 | -0.732% (inactive) |  |
| CC(C)(C)c1csc(NC2=NS(=O)(=O)c3ccccc32)n1 |  | 8.91 µM (active) |
| Cc1cccc(C(C)C)c1NC(=O)C(NS(=O)(=O)c1cccc2nsnc12)c1ccccc1 (stereo not drawn) | -1.11% (inactive) |  |
| Cc1cccn2c(=O)c3cc(C(=O)NC(C)c4ccccc4)c(=N)n(CCCO)c3nc12 (stereo not drawn) | -17.4% (inactive) |  |
| COC(=O)c1ccc(CN2CCC(CO)(Cc3ccc(OC)cc3)CC2)cc1 | -21.1% (inactive) |  |
| CCc1ccc(-c2nnn(Cc3nc4ccccc4s3)n2)cc1 | -8.76% (inactive) |  |
| Oc1ccc(/C=N/NC2=NCCCCC2)c(O)c1 |  | 12.6 µM (active) |
